Measured values: ChEMBL document CHEMBL2218924, “A broad activity screen in support of a chemogenomic map for kinase signalling research and drug discovery” (Biochem J, 2013)

Key:
[1] = molecular target: T1, Protein kinase C epsilon type (Homo sapiens) (UniProt Q02156); settings: at 1 µM
T1 sequence (whole entry): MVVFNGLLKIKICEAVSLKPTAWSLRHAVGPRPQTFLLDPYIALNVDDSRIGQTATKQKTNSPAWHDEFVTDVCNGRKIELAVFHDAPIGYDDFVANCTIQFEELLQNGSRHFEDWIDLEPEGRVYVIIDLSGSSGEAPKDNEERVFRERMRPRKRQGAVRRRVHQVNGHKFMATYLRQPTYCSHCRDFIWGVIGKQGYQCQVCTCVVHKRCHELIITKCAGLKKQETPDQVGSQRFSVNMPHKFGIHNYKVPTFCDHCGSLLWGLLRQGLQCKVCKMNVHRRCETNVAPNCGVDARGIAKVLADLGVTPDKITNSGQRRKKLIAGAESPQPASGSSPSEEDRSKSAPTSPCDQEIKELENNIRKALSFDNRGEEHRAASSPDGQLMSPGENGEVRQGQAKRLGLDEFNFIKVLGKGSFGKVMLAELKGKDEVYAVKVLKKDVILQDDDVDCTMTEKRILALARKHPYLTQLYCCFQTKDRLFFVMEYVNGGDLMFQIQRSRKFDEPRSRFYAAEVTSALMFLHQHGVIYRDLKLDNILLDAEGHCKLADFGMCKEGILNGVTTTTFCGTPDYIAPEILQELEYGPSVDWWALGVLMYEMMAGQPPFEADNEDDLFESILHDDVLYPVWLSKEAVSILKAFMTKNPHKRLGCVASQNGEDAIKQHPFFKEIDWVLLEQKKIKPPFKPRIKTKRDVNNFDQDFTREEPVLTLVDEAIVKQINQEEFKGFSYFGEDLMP

[2] = molecular target: T1, Protein kinase C epsilon type (Homo sapiens); settings: at 10 µM

| Compound | residual activity [1] | residual activity [2] |
| --- | --- | --- |
| O=c1cc(N2CCNCC2)oc2c(-c3ccccc3)cccc12 | 93% | 98% |
| NCCNc1ncc(C(N)=O)c(Nc2cccc(C(F)(F)F)c2)n1 | 77% | 62% |
| O=C1NC(=O)C(c2c[nH]c3ccccc23)=C1c1c[nH]c2ccccc12 | 63% | 21% |
| O=C(Nc1nc2ccccc2n1CCN1CCOCC1)c1cccc([N+](=O)[O-])c1 | 86% | 102% |
| Oc1cccc(-c2nc(N3CCOCC3)c3oc4ncccc4c3n2)c1 | 91% | 99% |
| Nc1ncnc2[nH]nc(Nc3ccc(F)cc3)c12 | 123% | 112% |
| O=c1cc(N2CCOCC2)oc2c1ccc1ccccc12 | 87% | 87% |
| COc1ccc2c(c1)c(C1=C(c3c[nH]c4ccccc34)C(=O)NC1=O)cn2CCCN(C)C | 3% | 0% |
| O=C1NC(=O)c2c1c1c3ccccc3[nH]c1n1cncc21 | 105% | 94% |
| CC(C)[C@H](CO)Nc1nc(Nc2cc(N)cc(Cl)c2)c2ncn(C(C)C)c2n1 | 100% | 98% |
| O=S(=O)(c1cccc2cnccc12)N1CCCNCC1 |  | 69% |
| CCCC(=O)Oc1ccc2[nH]c(C(=O)c3cc4ccccc4[nH]3)cc2c1 | 85% | 93% |
| O=C(NC(NC(=S)Nc1ccc(F)c([N+](=O)[O-])c1)C(Cl)(Cl)Cl)C(c1ccccc1)c1ccccc1 (configuration not stated) | 84% | 96% |
| Cc1cc(C)c(/C=C2\C(=O)Nc3ccccc32)[nH]1 | 82% |  |
| Cn1sc(=O)n(Cc2ccccc2)c1=O | 88% | 11% |
| CC(C)(C)n1nc(Cc2cccc3ccccc23)c2c(N)ncnc21 | 91% | 100% |
| O=C(c1ccccc1)c1ccc(N2CCOCC2)cc1O | 89% | 95% |

| Compound | residual activity [1] | residual activity [2] |
| --- | --- | --- |
| COc1ccc(Cl)cc1NC(=O)Nc1cc(C)nc2ccccc12 | 82% | 97% |
| Nc1ncnc2c1c(-c1ccc(Oc3ccccc3)cc1)cn2C1CCCC1 | 84% | 84% |
| COc1ccc(-c2cnc3c(-c4ccsc4)cnn3c2)cc1 | 86% | 100% |
| O=C1NC(=O)C(c2cn(CCCn3ccnc3)c3ccccc23)=C1Nc1ccccc1 | 21% | 3% |
| CN(C)S(=O)(=O)c1ccc2c(c1)/C(=C/c1cc3c([nH]1)CCCC3)C(=O)N2 | 98% | 85% |
| NC(=O)Nc1sc(-c2ccc(F)cc2)cc1C(N)=O | 102% | 94% |
| O=C1Nc2ccc(Cl)cc2/C1=C/c1cc(Cl)c(O)c(Cl)c1 | 87% | 97% |
| O=C(O)/C=C/c1cc(Br)c(Br)c(Br)c1Br | 104% | 102% |
| O=S(=O)(NCCNC/C=C/c1ccc(Br)cc1)c1cccc2cnccc12 |  | 76% |
| COc1cc2nccc(Oc3ccc(NC(=S)NC(=O)c4ccccc4C)cc3)c2cc1OC | 85% | 88% |
| CC(C)c1nn(-c2c(Cl)cccc2Cl)c2nc(Cc3ccc(OCCO)cc3)[nH]c(=O)c12 | 99% | 82% |
| Nc1ncnc2c1cnn2-c1ccccc1 | 80% | 101% |
| CC(C)N(CCC(=O)c1ccc2ccccc2c1)Cc1ccccc1 | 83% |  |
| CCOC(=O)c1c(C)[nH]c(/C=C2\C(=O)Nc3ccccc32)c1C | 83% | 88% |
| O=C1C(Cl)=C(N2C(=O)CCC2=O)C(=O)c2ccccc21 | 90% | 26% |
| CSc1nc(-c2ccc(F)cc2)c(-c2ccnc(NC(C)c3ccccc3)c2)[nH]1 (configuration not stated) | 125% | 101% |
